Experiment in all cases: NCI-60 one-dose screen, 48 h (100 = growth as untreated, 0 = no growth, -100 = all killed)
One assay concerns SR leukemia. The settings on record: 10 µM unless noted.
The next assay relates to RPMI-8226 leukemia. The settings on record: 10 µM.
The next assay concerns OVCAR-8 ovarian. The settings on record: 10 µM unless noted.
Another assay relates to OVCAR-5 ovarian. The settings on record: 10 µM unless noted.
A further assay has as its system OVCAR-4 ovarian. The settings on record: 10 µM unless noted.
For a further assay, the system named is SK-OV-3 ovarian. The settings on record: 10 µM.
The subject of the next assay is IGROV1 ovarian. The settings on record: 10 µM unless noted.
For a further assay, the system named is OVCAR-3 ovarian. The settings on record: 10 µM unless noted.
The next assay relates to HS 578T breast. The settings on record: 10 µM unless noted.
The test system of another assay is NCI/ADR-RES ovarian. The settings on record: 10 µM unless noted.
Another assay relates to T-47D breast. The settings on record: 10 µM.
The next assay concerns BT-549 breast. The settings on record: 10 µM unless noted.
The test system of a further assay is SW-620 colon. The settings on record: 10 µM unless noted.
In a further assay the test system is HCT-116 colon. The settings on record: 10 µM unless noted.
The next assay deals with HCC-2998 colon. The settings on record: 10 µM unless noted.
The subject of the next assay is KM12 colon. The settings on record: 10 µM unless noted.
The subject of another assay is MDA-MB-435 melanoma. The settings on record: 10 µM unless noted.
For a further assay, the system named is MCF7 breast. The settings on record: 10 µM unless noted.

This is part of a sample that, as a whole, favours compounds with a hit. Of some 83,000 tested, about 20% had one in any assay.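 Method: cells in 96-well plates; compound added at one concentration; 48 h incubation; percent growth measured; values under 10 scored active.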 Values without a mark were called inactive. Active and inactive are the calls of the source.

On to `C(=C\c1ccccc1)/CN1CCN(C(c2ccccc2)c2ccccc2)CC1`, for which the growth in the assay on SR leukemia is 76.4%; in the assay on RPMI-8226 leukemia, 77.1%; in the assay on OVCAR-8 ovarian, 85.7%; in the assay on OVCAR-5 ovarian, 101%; in the assay on OVCAR-4 ovarian, 87.1%; with SK-OV-3 ovarian, 108%. Moreover, the growth was 122% in the assay on IGROV1 ovarian; 114% in the assay with OVCAR-3 ovarian; 93.4% with HS 578T breast; 81.7% in the assay with NCI/ADR-RES ovarian; 79.7% with T-47D breast; 92.2% in the assay on BT-549 breast. Moreover, the growth was 90.3% in the assay with SW-620 colon, 95.8% in the assay on HCT-116 colon, 100% with HCC-2998 colon and 104% in the assay with KM12 colon.
For the compound `Cc1nc2nc(C(F)(F)F)[nH]c2nc1C`, the growth was 111% with SR leukemia; 92.1% in the assay with RPMI-8226 leukemia; 105% in the assay with OVCAR-8 ovarian; 115% in the assay on OVCAR-5 ovarian; 97.7% in the assay with OVCAR-4 ovarian; 98.5% in the assay on SK-OV-3 ovarian. Moreover, the growth was 117% in the assay on IGROV1 ovarian; 116% in the assay with OVCAR-3 ovarian; 119% in the assay on HS 578T breast; 107% in the assay with NCI/ADR-RES ovarian; 104% with T-47D breast; 100% in the assay on BT-549 breast. Moreover, the growth in the assay on MDA-MB-435 melanoma is 112%; in the assay with SW-620 colon, 114%; in the assay on MCF7 breast, 95.2%; in the assay with HCT-116 colon, 101%; in the assay with KM12 colon, 105%.
`Cc1cc(=O)[nH]n1-c1cc(Cl)ccc1N`: the growth in the assay on SR leukemia is 96.6%; in the assay on RPMI-8226 leukemia, 106%; with OVCAR-8 ovarian, 103%; in the assay with OVCAR-5 ovarian, 111%; with OVCAR-4 ovarian it was 105%; with SK-OV-3 ovarian it was 98.6%. The growth in the assay on IGROV1 ovarian is 109%; with OVCAR-3 ovarian it was 124%; with HS 578T breast it was 123%; in the assay with NCI/ADR-RES ovarian, 90.6%; with T-47D breast, 105%; in the assay with BT-549 breast it was 87.1%. Moreover, the growth was 111% with MDA-MB-435 melanoma; 113% in the assay with SW-620 colon; 101% in the assay with MCF7 breast; 95.6% with HCT-116 colon; 119% with KM12 colon.
In the case of `Cc1ccc(C)c2c1sc1nc3nc4sc5ccccc5n4c(=N)c3c(=O)n12`, the growth was 78.5% in the assay on SR leukemia; 89.4% in the assay on RPMI-8226 leukemia; 116% in the assay on OVCAR-8 ovarian; 91.3% with OVCAR-5 ovarian; 88% in the assay on OVCAR-4 ovarian; 92.5% in the assay with SK-OV-3 ovarian. For the same compound, the growth was 64.3% in the assay on IGROV1 ovarian; 89.4% in the assay on OVCAR-3 ovarian; 94.8% with HS 578T breast; 97.6% in the assay with NCI/ADR-RES ovarian; 78.9% with T-47D breast; 121% in the assay with MDA-MB-435 melanoma. Further, the growth in the assay with SW-620 colon is 108%; with MCF7 breast, 51.1%; in the assay with HCT-116 colon, 91.6%; in the assay with HCC-2998 colon, 94.6%; with KM12 colon, 101%.
Consider `COc1cc(C(=O)N(C(C)C)C2CCCCC2)cc(OC)c1OC`, for which the growth in the assay on SR leukemia was 99.5%; in the assay on RPMI-8226 leukemia, 88.5%; in the assay with OVCAR-8 ovarian it was 90.3%; with OVCAR-5 ovarian, 109%; in the assay with OVCAR-4 ovarian, 107%; in the assay with SK-OV-3 ovarian it was 91.3%. Moreover, the growth in the assay with IGROV1 ovarian is 105%; in the assay on OVCAR-3 ovarian it was 113%; in the assay with HS 578T breast it was 102%; with NCI/ADR-RES ovarian, 96.1%; with T-47D breast, 107%; with BT-549 breast, 143%. Also, the growth in the assay on MDA-MB-435 melanoma was 107%; in the assay with SW-620 colon it was 107%; in the assay on MCF7 breast it was 86.2%; in the assay on HCT-116 colon, 122%; in the assay on KM12 colon it was 102%.
Take `CCCCCCCCCCCCSC1=CC(=O)C=CC1=O`: the growth is 71.5% with SR leukemia; -8.18% (active) in the assay with RPMI-8226 leukemia; 35.1% with OVCAR-8 ovarian; 89.7% with OVCAR-5 ovarian; 57.1% in the assay with OVCAR-4 ovarian; 82.3% with SK-OV-3 ovarian. The growth is -26.6% (active) in the assay on IGROV1 ovarian; 73.2% in the assay on OVCAR-3 ovarian; 63.8% in the assay on HS 578T breast; 59.8% in the assay with NCI/ADR-RES ovarian; 30.6% in the assay on T-47D breast; 102% in the assay on MDA-MB-435 melanoma. The growth was 109% with SW-620 colon; 68.9% in the assay on MCF7 breast; 78.3% in the assay with HCT-116 colon; 94.3% in the assay with HCC-2998 colon; 48.9% in the assay with KM12 colon.
Regarding `COc1ccc(Nc2nc(NCCNc3ccnc4cc(Cl)ccc34)nc(N3CCOCC3)n2)cc1`, the growth with SR leukemia was 7.72% (active); in the assay on RPMI-8226 leukemia, 45.9%; in the assay with OVCAR-8 ovarian, 71.4%; in the assay on OVCAR-5 ovarian it was 130%; in the assay with OVCAR-4 ovarian it was 81.3%; in the assay on SK-OV-3 ovarian it was 100%. The growth in the assay with IGROV1 ovarian is 72.8%; with OVCAR-3 ovarian, 73.4%; in the assay with HS 578T breast it was 66.3%; in the assay with NCI/ADR-RES ovarian, 76.2%; in the assay on T-47D breast, 110%; in the assay on MDA-MB-435 melanoma, 11.1%. For the same compound, the growth is 27.2% in the assay on SW-620 colon; 56.2% in the assay on MCF7 breast; 41.8% in the assay with HCT-116 colon; 0.682% (active) in the assay with HCC-2998 colon; 51.5% in the assay with KM12 colon.
As for `Cc1nc2cc(Nc3nc(Cl)nc(Nc4ccc(F)cc4)n3)ccc2n1Cc1ccccc1`, the growth in the assay with SR leukemia was 57.5%; with RPMI-8226 leukemia, 15.3%; with OVCAR-8 ovarian it was 81.5%; in the assay on OVCAR-5 ovarian it was 86.3%; with OVCAR-4 ovarian, 85.8%; with SK-OV-3 ovarian, 95.9%. The growth in the assay on IGROV1 ovarian is 83%; in the assay with OVCAR-3 ovarian it was 94.2%; with HS 578T breast, 79.5%; in the assay with NCI/ADR-RES ovarian, 95.6%; in the assay with T-47D breast, 57%; in the assay with BT-549 breast it was 90.6%. Further, the growth is 95.6% in the assay on MDA-MB-435 melanoma, 84.8% with SW-620 colon, 61.5% with MCF7 breast and 94.5% in the assay on HCC-2998 colon.
In the case of `O=C(O)CCN1CCN(c2cccc(Cl)c2)CC1`, the growth was 88% in the assay on SR leukemia; 112% in the assay with RPMI-8226 leukemia; 99.1% in the assay on OVCAR-8 ovarian; 98.9% with OVCAR-5 ovarian; 92% in the assay with OVCAR-4 ovarian; 104% in the assay with SK-OV-3 ovarian. Besides, the growth is 105% in the assay on IGROV1 ovarian; 122% with OVCAR-3 ovarian; 105% with HS 578T breast; 112% in the assay with NCI/ADR-RES ovarian; 98.3% in the assay on T-47D breast; 104% with BT-549 breast. Besides, the growth is 93.1% in the assay with MDA-MB-435 melanoma; 107% in the assay on SW-620 colon; 86.1% in the assay with MCF7 breast; 114% in the assay on HCC-2998 colon; 114% in the assay with KM12 colon.

(Values after PubChem BioAssay (NCI).)
